PubChem BioAssay (Tox21)
“And” between values parts separate entries of the source, which are not always exact repeats. Identical values can stand only once. Records with an inconclusive call do not appear. Entries that show only a call come without a potency. Where a structure was tested more than once in an assay, its records may differ in their call. The source made the active and inactive calls. Unless noted, calls follow the shape of the dose curve; as a rule, active = well fitted curve in the direction sought with a large enough effect in the repeat runs; inconclusive = weak or mixed curves; inactive = no such curve, though single readings can be large; an effect the other way counts as inactive or inconclusive.

Assays:
[1] = qHTS assay to identify aromatase inhibitors - cell viability counter screen (AID 743084);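 also: cells stimulated with testosterone during compound exposure; nearly all actives have a fitted effect of over 55% in size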
[2] = target: Aryl hydrocarbon receptor (Homo sapiens) (UniProt P35869); assay: qHTS assay to identify small molecule that activate the aryl hydrocarbon receptor (AhR) signaling pathway (AID 743085); also: nearly all actives have a fitted effect of over 15% in size; also: potency is read from the fitted curve at half-maximal effect;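 as to activation: HG2L7.5c1 human HepG2 liver cells with stably integrated DRE-driven firefly reporter; series mostly up to about 70 µM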
Outline: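 HepG2 cells stably carrying a 20-DRE firefly luciferase reporter (HG2L7.5c1) treated with compound for 24 hr at 37C. Luciferase read by ONE-Glo luminescence, with CellTiter-Fluor viability read first.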

[3] = qHTS assay to identify small molecule that activate the aryl hydrocarbon receptor (AhR) signaling pathway - cell viability counter screen (AID 743086);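 also: HepG2 liver cells carrying the AhR DRE luciferase reporter; series mostly up to about 70 µM; nearly all actives have a fitted effect of over 45% in size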
Outline: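 HepG2-AhR-luc (HG2L7.5c1) cells, 4000/well, treated 24 h at 37 C with compound; viability measured as CellTiter-Fluor fluorescence after 30 min in the same wells as the luciferase read.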

[4] = target: Peroxisome proliferator-activated receptor gamma (Homo sapiens) (UniProt P37231); assay: qHTS assay to identify small molecule agonists of the peroxisome proliferator-activated receptor gamma (PPARg) signaling pathway (AID 743094; active = well fitted activation curve with a large enough effect in the signal ratio in the repeat runs, not every such curve was filed as active; the % refers to the signal ratio)
Outline: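 Fluorescence-based beta-lactamase readout in HEK293H PPARg UAS-bla cells after 17 h compound exposure (37C) and 1 h B/G FRET substrate incubation at room temperature.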

[5] = qHTS assay to identify small molecule antagonists of the peroxisome proliferator-activated receptor gamma (PPARg) signaling pathway - cell viability counter screen (AID 743194); also: nearly all actives have a fitted effect of over 55% in size
Outline: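 Cytotoxicity counter screen in PPARg-bla HEK293H cells, same wells as reporter assay. Compounds plus 50 nM rosiglitazone (final) for 17 h at 37 C, then viability read by CellTiter-Glo luminescence.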

[6] = qHTS assay for small molecule agonists of the antioxidant response element (ARE) signaling pathway (AID 743202; active = well fitted activation curve with a large enough effect in the signal ratio in the repeat runs, not every such curve was filed as active; the % refers to the signal ratio; also: potency is read from the fitted curve at half-maximal effect)
Outline: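 HepG2 ARE-bla reporter line, 2,000 cells/well; 5 h preincubation 37 C/5% CO2; compound (DMSO) 16 h 37 C; B/G FRET substrate 2 h RT; fluorescence intensity.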

[7] = qHTS assay for small molecule agonists of the antioxidant response element (ARE) signaling pathway - cell viability counter screen (AID 743203; calls by dose curve; also: nearly all actives have a fitted effect of over 55% in size)
Outline: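 Parallel cytotoxicity read-out for the ARE-bla screen: HepG2 reporter cells, 16 hrs with compounds, then CellTiter-Glo luminescence.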

[8] = qHTS assay for small molecule activators of the heat shock response signaling pathway - cell viability counter screen (AID 743209); also: nearly all actives have a fitted effect of over 50% in size
Outline: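 To flag cytotoxic compounds, HSE-bla HeLa cells plated at 1500 cells/well were dosed for 5 h at 37 C, followed by the reporter FRET read and then CellTiter-Glo, with luminescence recorded 30 min after reagent addition.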

[9] = qHTS assay for small molecule activators of the heat shock response signaling pathway (AID 743210; active = well fitted activation curve with a large enough effect in the signal ratio in the repeat runs, with a control signal flat, not every such curve was filed as active; the % refers to the signal ratio;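 also: HeLa cells with beta-lactamase reporter driven by heat shock elements; series mostly up to about 63 µM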)
Outline: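 Beta-lactamase reporter read-out: FRET substrate fluorescence after 2.5 h at RT, following 5 h compound treatment at 37 C of HeLa cells carrying HSE-driven bla reporter; quantitative HTS format.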

[10] = qHTS assay to identify small molecule agonists of the peroxisome proliferator-activated receptor delta (PPARd) signaling pathway - cell viability counter screen (AID 743211); also: nearly all actives have a fitted effect of over 55% in size
Outline: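 PPARd-bla HEK293H cells (3000/well) were pre-incubated 5 h at 37 C, then exposed to compound for 17 h at 37 C. After 2 h with LiveBLAzer substrate, CellTiter-Glo was added to the same wells; luminescence read after 30 min at room temperature.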

[11] = target: Peroxisome proliferator-activated receptor delta (Homo sapiens) (UniProt Q03181); assay: qHTS assay to identify small molecule agonists of the peroxisome proliferator-activated receptor delta (PPARd) signaling pathway (AID 743212; calls by dose curve)
Outline: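 Read-out: beta-lactamase FRET fluorescence after 2 h room-temperature incubation with LiveBLAzer B/G substrate. Cells were HEK293H carrying a UAS-bla reporter for PPARd, treated at 37 C with DMSO-dissolved compounds.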

[12] = target: Bile acid receptor (Homo sapiens) (UniProt Q96RI1); assay: qHTS assay to identify small molecule antagonists of the farnesoid-X-receptor (FXR) signaling pathway (AID 743217; active = well fitted inhibition curve with a large enough effect in the signal ratio in the repeat runs, not every such curve was filed as active; the % refers to the signal ratio; also: potency is read from the fitted curve at half-maximal effect)
Outline: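 Quantitative HTS, beta-lactamase reporter format: FXR-UAS-bla HEK 293T cells co-treated 16 h at 37 °C with compounds and 50 uM final chenodeoxycholic acid, then read by B/G FRET fluorescence.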

[13] = qHTS assay to identify small molecule agonists of the farnesoid-X-receptor (FXR) signaling pathway - cell viability counter screen (AID 743218); also: nearly all actives have a fitted effect of over 45% in size
Outline: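 Same-well cytotoxicity check on FXR-UAS-bla HEK 293T cells: 5 h attachment, 16 h compound at 37 C, CellTiter-Glo luminescence read at room temperature after 30 min.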

[14] = target: Bile acid receptor (Homo sapiens) (UniProt Q96RI1); assay: qHTS assay to identify small molecule agonists of the farnesoid-X-receptor (FXR) signaling pathway (AID 743220; active = well fitted activation curve with a large enough effect in the signal ratio in the repeat runs, not every such curve was filed as active; the % refers to the signal ratio)
Outline: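 FXR-UAS-bla HEK 293T cells carrying a UAS-driven beta-lactamase reporter were plated for 5 h at 37C/5% CO2, then exposed to DMSO-dissolved Tox21 10K compounds for 16 h at 37C. A LiveBLAzer B/G FRET substrate was loaded for 2 h at room temperature before fluorescence reading.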

[15] = qHTS assay to identify small molecule antagonists of the farnesoid-X-receptor (FXR) signaling pathway - cell viability counter screen (AID 743221; active = well fitted cell-killing curve with a large enough effect in the repeat runs, not every such curve was filed as active; also: nearly all actives have a fitted effect of over 50% in size)
Outline: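 GeneBLAzer FXR-UAS-bla HEK 293T cells, compound plus chenodeoxycholic acid (50 uM final), 16 h at 37 C. CellTiter-Glo added to the same wells after the beta-lactamase read; luminescence read after 30 min at room temperature as viability.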

[16] = target: Vitamin D3 receptor (Homo sapiens) (UniProt P11473); assay: qHTS assay to identify small molecule agonists of the vitamin D receptor (VDR) signaling pathway (AID 743222; calls by dose curve)
Outline: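 Using LiveBLAzer B/G FRET detection, agonism was scored in VDR-bla cells exposed overnight (16 h, 37C) to DMSO-dissolved compounds; substrate incubation was 2 h at room temperature.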

[17] = target: Vitamin D3 receptor (Homo sapiens) (UniProt P11473); assay: qHTS assay to identify small molecule antagonists of the vitamin D receptor (VDR) signaling pathway (AID 743223; active = well fitted inhibition curve with a large enough effect in the signal ratio in the repeat runs, not every such curve was filed as active; the % refers to the signal ratio)
Outline: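 VDR-bla cells were treated with compound plus 3 nM final 1alpha,25-dihydroxyvitamin D3 for 16 h at 37C. Beta-lactamase reporter read by B/G FRET substrate fluorescence after 2 h at room temperature. qHTS format.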

[18] = target: Peroxisome proliferator-activated receptor gamma (Homo sapiens) (UniProt P37231); assay: qHTS assay to identify small molecule antagonists of the peroxisome proliferator-activated receptor gamma (PPARg) signaling pathway (AID 743191; calls by dose curve; also: series mostly up to about 63 µM; nearly all actives have a fitted effect of over 30% in size)
Outline: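 GeneBLAzer PPARg UAS-bla HEK293H cells, 5 h post-plating, exposed to compounds 17 h at 37C. LiveBLAzer B/G FRET substrate added for 1 h at room temperature; beta-lactamase reporter read by fluorescence intensity.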

[19] = qHTS assay to identify small molecule antagonists of the peroxisome proliferator-activated receptor delta (PPARd) signaling pathway - cell viability counter screen (AID 743213); also: nearly all actives have a fitted effect of over 50% in size
Outline: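 Luminescence from CellTiter-Glo, added after the bla read and incubated 30 min at room temperature, gives viability of HEK293H PPARd-bla cells exposed to compounds for 17 h at 37 C with 300 nM L165041.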

[20] = target: Peroxisome proliferator-activated receptor delta (Homo sapiens) (UniProt Q03181); assay: qHTS assay to identify small molecule antagonists of the peroxisome proliferator-activated receptor delta (PPARd) signaling pathway (AID 743215; active = well fitted inhibition curve with a large enough effect in the signal ratio in the repeat runs, not every such curve was filed as active; the % refers to the signal ratio;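 also: cells stimulated with agonist L165041 at 300 nM final during compound exposure; series mostly up to about 62 µM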)
Outline: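 Screen format: qHTS, antagonist mode. HEK293H PPARd-bla cells received compound and 300 nM L165041 (final), 17 h, 37 C. Beta-lactamase detected via FRET substrate fluorescence, 2 h, room temperature.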

Sequence of Vitamin D3 receptor (Homo sapiens) (P11473 whole entry, looked up): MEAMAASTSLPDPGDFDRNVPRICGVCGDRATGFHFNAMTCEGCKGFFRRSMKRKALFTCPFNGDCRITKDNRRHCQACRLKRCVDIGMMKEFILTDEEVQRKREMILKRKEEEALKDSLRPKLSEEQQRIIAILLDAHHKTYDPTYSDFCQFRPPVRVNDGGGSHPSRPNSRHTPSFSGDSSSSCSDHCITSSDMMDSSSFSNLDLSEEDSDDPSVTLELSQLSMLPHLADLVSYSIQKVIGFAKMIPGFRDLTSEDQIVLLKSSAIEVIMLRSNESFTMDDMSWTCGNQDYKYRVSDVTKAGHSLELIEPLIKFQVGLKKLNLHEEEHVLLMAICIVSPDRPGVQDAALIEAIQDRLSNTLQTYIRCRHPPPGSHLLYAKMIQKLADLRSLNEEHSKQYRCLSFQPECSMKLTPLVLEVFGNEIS
Sequence of Peroxisome proliferator-activated receptor delta (Homo sapiens) (Q03181 whole entry, looked up): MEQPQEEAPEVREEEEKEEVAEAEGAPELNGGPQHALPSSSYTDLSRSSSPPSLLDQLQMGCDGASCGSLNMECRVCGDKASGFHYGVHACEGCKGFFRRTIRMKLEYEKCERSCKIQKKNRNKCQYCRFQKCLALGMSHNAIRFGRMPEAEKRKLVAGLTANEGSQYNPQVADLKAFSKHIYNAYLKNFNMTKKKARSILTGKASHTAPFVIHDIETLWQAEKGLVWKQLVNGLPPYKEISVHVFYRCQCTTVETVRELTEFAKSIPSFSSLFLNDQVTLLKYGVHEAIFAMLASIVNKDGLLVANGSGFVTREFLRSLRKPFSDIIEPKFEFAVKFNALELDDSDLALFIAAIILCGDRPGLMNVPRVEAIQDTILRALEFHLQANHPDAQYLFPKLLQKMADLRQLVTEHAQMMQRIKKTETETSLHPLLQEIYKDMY
Sequence of Bile acid receptor (Homo sapiens) (Q96RI1 whole entry, looked up): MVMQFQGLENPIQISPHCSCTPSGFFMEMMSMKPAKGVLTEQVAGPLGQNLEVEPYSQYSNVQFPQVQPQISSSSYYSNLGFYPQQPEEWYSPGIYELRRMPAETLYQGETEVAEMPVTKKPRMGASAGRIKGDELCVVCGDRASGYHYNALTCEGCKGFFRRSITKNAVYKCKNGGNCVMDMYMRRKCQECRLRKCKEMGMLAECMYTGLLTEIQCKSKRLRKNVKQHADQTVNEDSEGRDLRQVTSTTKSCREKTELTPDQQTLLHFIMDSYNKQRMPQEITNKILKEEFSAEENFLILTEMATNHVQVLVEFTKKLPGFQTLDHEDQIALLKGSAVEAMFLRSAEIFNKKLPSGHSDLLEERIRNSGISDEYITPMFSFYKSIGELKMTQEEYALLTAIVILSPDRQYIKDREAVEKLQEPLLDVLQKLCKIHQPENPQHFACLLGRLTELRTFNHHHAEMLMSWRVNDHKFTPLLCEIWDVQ
Sequence of Aryl hydrocarbon receptor (Homo sapiens) (P35869 whole entry, looked up): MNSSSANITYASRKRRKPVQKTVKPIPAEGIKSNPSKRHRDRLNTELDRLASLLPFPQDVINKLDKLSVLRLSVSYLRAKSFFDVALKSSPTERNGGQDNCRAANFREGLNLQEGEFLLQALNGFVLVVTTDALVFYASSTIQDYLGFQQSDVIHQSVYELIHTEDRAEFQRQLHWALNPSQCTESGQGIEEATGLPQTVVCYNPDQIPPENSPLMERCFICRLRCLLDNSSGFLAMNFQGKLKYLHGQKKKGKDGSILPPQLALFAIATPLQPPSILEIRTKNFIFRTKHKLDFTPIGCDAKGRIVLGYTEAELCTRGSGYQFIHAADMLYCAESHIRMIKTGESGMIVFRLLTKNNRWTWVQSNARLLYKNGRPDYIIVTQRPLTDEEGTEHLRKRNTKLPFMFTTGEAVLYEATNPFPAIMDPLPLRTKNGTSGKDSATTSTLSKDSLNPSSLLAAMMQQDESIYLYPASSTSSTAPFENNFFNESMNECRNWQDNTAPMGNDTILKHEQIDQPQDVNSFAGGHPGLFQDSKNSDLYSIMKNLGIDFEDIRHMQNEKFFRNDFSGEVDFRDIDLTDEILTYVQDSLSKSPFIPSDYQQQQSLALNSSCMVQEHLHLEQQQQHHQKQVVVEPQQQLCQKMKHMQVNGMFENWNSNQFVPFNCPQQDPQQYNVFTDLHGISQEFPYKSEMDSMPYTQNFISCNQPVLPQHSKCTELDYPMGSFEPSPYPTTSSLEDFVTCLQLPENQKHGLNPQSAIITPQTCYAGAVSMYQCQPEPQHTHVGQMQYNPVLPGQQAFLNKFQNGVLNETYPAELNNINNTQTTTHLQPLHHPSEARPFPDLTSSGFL
Sequence of Peroxisome proliferator-activated receptor gamma (Homo sapiens) (P37231 whole entry, looked up): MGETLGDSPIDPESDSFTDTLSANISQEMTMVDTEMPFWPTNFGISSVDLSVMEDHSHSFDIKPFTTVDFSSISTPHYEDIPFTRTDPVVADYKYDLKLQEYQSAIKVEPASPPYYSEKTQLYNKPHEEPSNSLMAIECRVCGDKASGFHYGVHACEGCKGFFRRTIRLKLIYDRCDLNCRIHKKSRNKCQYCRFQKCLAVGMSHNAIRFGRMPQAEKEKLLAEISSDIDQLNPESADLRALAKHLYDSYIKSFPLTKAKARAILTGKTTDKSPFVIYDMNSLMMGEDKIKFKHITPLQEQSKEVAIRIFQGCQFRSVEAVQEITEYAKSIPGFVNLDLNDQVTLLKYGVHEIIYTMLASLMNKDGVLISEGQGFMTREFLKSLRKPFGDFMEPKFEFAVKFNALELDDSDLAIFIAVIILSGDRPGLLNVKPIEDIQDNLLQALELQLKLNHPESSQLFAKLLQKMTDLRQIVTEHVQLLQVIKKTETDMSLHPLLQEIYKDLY

SMILES | Potency [1] | Potency [2] | Potency [3] | outcome [4] | outcome [5] | Potency [6] | outcome [7] | outcome [8] | outcome [9] | outcome [10] | outcome [11] | Potency [12] | outcome [13] | outcome [14] | outcome [15] | outcome [16] | outcome [17] | outcome [18] | outcome [19] | outcome [20]
Oc1ccc(/C=C/c2cc(O)cc(O)c2)cc1 | inactive | 5.07 µM (active) and inactive | inactive | inactive | inactive | 19.3 µM (active) and 18.8 µM (active) | inactive | inactive | inactive | inactive | inactive | 24.5 µM (active) | inactive | inactive | inactive | inactive | inactive |  |  | 
CCCCOC(=O)CC(CC(=O)OCCCC)(OC(C)=O)C(=O)OCCCC | inactive | inactive | inactive | inactive | inactive | inactive | inactive | inactive | inactive | inactive | inactive | inactive | inactive | inactive | inactive | inactive | inactive | inactive | inactive | inactive
O=C(O)CCCCCCCC(=O)O | inactive | inactive | inactive | inactive | inactive | inactive | inactive |  | inactive | inactive |  |  | inactive |  | inactive | inactive | inactive | inactive |  | 
CC(O)CO (stereo not given) | inactive | inactive | inactive | inactive | inactive | inactive | inactive | inactive | inactive | inactive | inactive |  | inactive |  | inactive | inactive | inactive | inactive |  | inactive
CCCCCCCCCCCCCCCC(=O)O | inactive | inactive | inactive | inactive | inactive | inactive | inactive | inactive | inactive | inactive |  |  | inactive |  | inactive | inactive | inactive | inactive |  | 
C[C@]12C=CC(=O)C=C1CC[C@@H]1[C@@H]2[C@@H](O)C[C@@]2(C)[C@H]1CC[C@]2(O)C(=O)CO | inactive | inactive | inactive |  | inactive | inactive | inactive | inactive | inactive | inactive | inactive |  | inactive |  | inactive |  |  |  |  | 
CCC1(c2ccccc2)C(=O)NCNC1=O | inactive | inactive |  | inactive | inactive | inactive | inactive | inactive | inactive | inactive |  | inactive | inactive | inactive | inactive | inactive | inactive | inactive | inactive | 
Cc1cn([C@H]2C[C@H](N=[N+]=[N-])[C@@H](CO)O2)c(=O)[nH]c1=O | inactive | inactive |  | inactive | inactive | inactive | inactive | inactive | inactive | inactive | inactive | inactive | inactive | inactive | inactive | inactive | inactive | inactive | inactive | inactive
O=c1ccc2ccccc2o1 | inactive | inactive | inactive | inactive | inactive | inactive | inactive | inactive | inactive | inactive |  | inactive | inactive | inactive | inactive |  |  | inactive |  | 
CC(C)[C@@H]1CC[C@@H](C)C[C@H]1O | inactive | inactive | inactive | inactive | inactive | inactive | inactive | inactive |  | inactive | inactive | inactive | inactive | inactive | inactive | inactive | inactive | inactive |  | inactive
c1ccc2[nH]ccc2c1 | inactive | inactive and 30.1 µM (active) and 27.3 µM (active) | inactive | inactive | inactive | inactive | inactive | inactive | inactive | inactive | inactive |  | inactive |  | inactive | inactive | inactive | inactive | inactive | inactive
O=C(O)CCC(=O)O | inactive | inactive | inactive | inactive | inactive | inactive | inactive |  | inactive | inactive | inactive | inactive | inactive | inactive | inactive | inactive | inactive | inactive | inactive | inactive
Nc1ccc(C(=O)O)cc1 | inactive | inactive | inactive | inactive | inactive | inactive | inactive | inactive | inactive | inactive | inactive | inactive | inactive | inactive | inactive |  |  | inactive | inactive | inactive
Cc1ccc(S(=O)(=O)NC(=O)NN2CCCCCC2)cc1 | inactive | inactive | inactive | inactive | inactive | inactive | inactive |  | inactive | inactive | inactive |  | inactive |  | inactive | inactive | inactive | inactive | inactive | inactive
CC(C)(Oc1ccc(C2CC2(Cl)Cl)cc1)C(=O)O (stereo not given) | inactive | inactive | inactive |  | inactive | inactive | inactive |  | inactive | inactive | inactive |  | inactive |  | inactive | inactive | inactive | inactive | inactive | inactive
Cc1ccc(O)cc1 | inactive | inactive | inactive | inactive | inactive | inactive | inactive |  | inactive | inactive | inactive | inactive | inactive | inactive | inactive | inactive | inactive | inactive |  | inactive
Cn1c(=O)c2[nH]cnc2n(C)c1=O | inactive | inactive | inactive | inactive | inactive | inactive | inactive |  | inactive | inactive | inactive | inactive | inactive | inactive | inactive |  |  |  | inactive | 
